Shown are actives, neighbours in structure and some others; about 5.2% of the full set was active somewhere.
Tau fluor cs = Counterscreen qHTS for Inhibitors of Tau Fibril Formation, Fluorescence Polarization. tau K18 P301L Alexa594 fluorescence, heparin fibrillization. Potency, µM (titrated, usually from 57.7 µM). 280,000 tested, 0.93% active. AID 1463, 2008; also: nearly all actives have a fitted effect of over 55% in size
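Human K18 P301L tau (15 uM unlabeled plus 0.24 uM Alexa 594-labeled, final) in 100 mM sodium acetate pH 7 was mixed with compound and 20 uM heparin and incubated 6 hr at 37 C.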
Tau fibril ThT = qHTS for Inhibitors of Tau Fibril Formation, Thioflavin T Binding. Microtubule-associated protein tau (Homo sapiens), P10636. recombinant tau K18 P301L, heparin-induced fibrillization, ThT fluorescence. Potency, µM (doses to about 57.4 µM), usual class: inhibitors. 270,000 tested, 2.1% active; also: nearly all actives have a fitted effect of over 55% in size
Target sequence (P10636 561-689 P618L limits assumed): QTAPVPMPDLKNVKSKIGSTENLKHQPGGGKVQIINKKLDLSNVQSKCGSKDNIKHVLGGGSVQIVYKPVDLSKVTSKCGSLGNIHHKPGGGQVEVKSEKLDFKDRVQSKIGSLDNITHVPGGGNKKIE
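ThT emission at 510 nm, taken 1 hr after adding 30 uM dye, quantifies aggregates formed when 20 uM heparin acts on human tau K18 P301L for 6 hr at 37 C.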
FBPA coupling cs = qHTS Assay for Inhibitors of Fructose-1,6-bisphosphate Aldolase from Giardia Lamblia: Coupling assay counterscreen; 290,000 tested, 0.67% active; AID 2472, 2010; activity change, negative = inhibition, % at 58.2 µM, hits read low; coupling enzyme system counterscreen, AmpLite Red fluorescence; in the data active = activity change below about -30%
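Fluorescence at 525 nm excitation and 598 nm emission measured inhibition of the coupled detection system without aldolase. Compounds (at 57.5 uM final) were preincubated 10 min at room temperature with coupling enzyme reagent before a 20 min substrate/AmpLite Red step.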
Tau FP inhib = qHTS for Inhibitors of Tau Fibril Formation, Fluorescence Polarization; Potency, µM (series often up to 57.7 µM), most hits filed as inhibitors; K18 P301L tau heparin fibrillization, Alexa594 FP, 6 h; 280,000 tested, 0.39% active; also: nearly all actives have a fitted effect of over 55% in size
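Steps: dispense K18 P301L tau (15 uM plus 0.24 uM Alexa 594 tracer, final) in pH 7 sodium acetate; add compound; add heparin (20 uM final); incubate 6 hr, 37 C; add ThT (30 uM final); after 1 hr ambient, read FP.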
Sfp PPTase inh = qHTS Assay for Inhibitors of Bacillus subtilis Sfp phosphopantetheinyl transferase (PPTase) | AID 1490, 2009 | 4'-phosphopantetheinyl transferase ffp (Bacillus subtilis), Q9F4F7 | 310,000 tested, 3.5% active | Potency, µM, actives largely listed as inhibitors | Biochemical Sfp PPTase activity, qHTS;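 also: the enzyme is Sfp with the accession as filed and its product quenches rhodamine fluorescence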
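With Hepes-Na pH 7.6 buffer containing 10 mM MgCl2, Sfp (15 nM) modified BHQ-2-YbbR (12.5 uM) using rhodamine-CoA (5 uM). Two reads 30 minutes apart at 525/598 nm yielded each well's rate.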
Each line names hits and unclear results; the compound was inactive in the other large screens; [ ] = remark or other dose. Unless noted, calls follow the shape of the dose curve; as a rule, active = well fitted curve in the direction sought with a large enough effect; inconclusive = small, poorly fitted or top-dose-only effect, or another doubt; inactive = no such curve, though single readings can be large; an effect the other way counts as inactive or inconclusive.

O=c1cnc2cnc(N3CCOCC3)nc2n1C1CC1	none (no result: Tau fluor cs, Tau fibril ThT, Tau FP inhib)
O=C(O)c1cccc(-n2cccc2/C=C2/NC(=O)N(c3cccc(Cl)c3)C2=O)c1	Sfp PPTase inh 45µM (no result: Tau fibril ThT)
Cc1ccccc1NC(=S)Nc1ccccn1	Sfp PPTase inh 56µM
Cc1ccccc1CNC(=O)CCC(=O)N1CCSc2ccccc21	none (no result: FBPA coupling cs, Sfp PPTase inh)
Cc1nc(C)c(-c2csc(NCc3ccco3)n2)s1	Tau fibril ThT inconclusive, Tau FP inhib inconclusive
Cc1ccccc1C(=O)Nc1c(C)nc(Nc2ccccc2)nc1Nc1ccccc1	Tau fluor cs inconclusive (no result: FBPA coupling cs, Sfp PPTase inh)
O=S(=O)(c1cccc(F)c1)N1CCC(c2nc3ccccc3s2)CC1	none (no result: FBPA coupling cs, Sfp PPTase inh)
COc1ccc(-n2c(Cc3cccn3C)nnc2SCC(=O)NCC2CCCO2)cc1 (stereo not drawn)	Sfp PPTase inh 50µM
Nc1ccc2c(c1)OC1(CCCC1)O2	Tau fluor cs inconclusive, Tau fibril ThT 13µM
COCCNC(=S)N/N=C1\CC(C)CC(C)(C)C1 (stereo not drawn)	Sfp PPTase inh 50µM
O=C(c1ccco1)N(Cc1cc2ccccc2[nH]c1=O)CC1CCCO1 (stereo not drawn)	none
C/C(=N\Nc1ccc(S(N)(=O)=O)cc1[N+](=O)[O-])c1ccc2c(c1)OCO2	Tau fluor cs inconclusive, Tau fibril ThT 3.5µM
O=C1c2oc3ccc(Cl)cc3c(=O)c2C(c2ccccn2)N1CCCN1CCOCC1 (stereo not drawn)	Tau fibril ThT inconclusive, Sfp PPTase inh 25µM
COC(=O)c1ccc(CSc2cc(C)c3cc(C)cc(C)c3n2)o1	Tau fibril ThT inconclusive, Sfp PPTase inh 14µM
COc1ccc2[nH]c3c(=O)n(Cc4ccc(C(=O)N5CCC(C(N)=O)CC5)cc4)c(=S)[nH]c3c2c1	Tau fibril ThT inconclusive, Sfp PPTase inh 22µM
COc1ccc(C(=O)NCC(c2ccco2)S(=O)(=O)c2cccs2)cc1 (stereo not drawn)	none (no result: FBPA coupling cs, Sfp PPTase inh)
Cc1ccc(OCCOCCNC(C)(C)C)c([N+](=O)[O-])c1	none
CNC(=S)NNC(=O)c1ccccc1Br	none
O=C(CN1C(=O)CCSc2ccc(S(=O)(=O)N3CCCC3)cc21)Nc1cccc(F)c1	none (no result: FBPA coupling cs, Sfp PPTase inh)
CCCOC(=O)c1ccccc1O	none (no result: Tau fluor cs, Tau fibril ThT, FBPA coupling cs, Tau FP inhib)
COCCNC(=O)CSc1nc2ccc(N3CCOCC3)cc2c(=O)n1Cc1ccc(OC)cc1	Tau fluor cs inconclusive, Tau fibril ThT inconclusive, FBPA coupling cs -39, Sfp PPTase inh inconclusive
CCCCCCCCCCCCC/C=C/[C@@H](O)[C@H](CO)NC(C)=O	none (no result: FBPA coupling cs)
O=C(O)c1ccccc1C(=O)Nc1ccc(Br)c2cccnc12	Sfp PPTase inh 40µM
COc1ccc(/C(O)=C2/C(=O)C(=O)N(Cc3ccco3)C2c2cccs2)cc1 (stereo not drawn)	Tau fibril ThT inconclusive, Tau FP inhib inconclusive, Sfp PPTase inh 10µM
COC(=O)c1ccccc1NC(=O)CSc1c2c(nc3ccc(Cl)cc13)CCCC2	Tau fibril ThT inconclusive (no result: FBPA coupling cs, Sfp PPTase inh)
CCOC(=S)SCC(=O)Nc1nc(-c2ccccc2)cs1	Tau fibril ThT inconclusive
CO[C@H](C(=O)[C@@H](O)[C@@H](C)O)C1Cc2cc3cc(O[C@H]4C[C@@H](O[C@H]5C[C@@H](O)[C@H](O)[C@@H](C)O5)[C@@H](O)[C@@H](C)O4)c(C)c(O)c3c(O)c2C(=O)[C@H]1O[C@H]1C[C@@H](O[C@H]2C[C@@H](O[C@H]3C[C@](C)(O)[C@H](O)[C@@H](C)O3)[C@H](O)[C@@H](C)O2)[C@H](O)[C@@H](C)O1 (stereo partly drawn)	none (no result: Tau fluor cs, Tau fibril ThT, FBPA coupling cs, Tau FP inhib)
COc1cc(CNCc2ccccn2)ccc1OCc1cccc(Cl)c1	Sfp PPTase inh 79.4µM
CC(C)=CCc1c(O)cc2oc3c(CC=C(C)C)c(O)c(O)c(CC=C(C)C)c3c(=O)c2c1O	Tau fluor cs 14µM[quencher], Tau fibril ThT inconclusive
Cc1nc(SCC(=O)O)n[nH]1	none
